Screening data as filed in PubChem.
Rows were chosen to be rich in hits. Some 9.5% of all compounds tested hit in one or more screens of this group.
Pf growth 48h = Primary qHTS for delayed death inhibitors of the malarial parasite plastid, 48 hour incubation | Potency, µM (series often up to 28.7 µM), inactives show at the highest dose activity change, negative = inhibition, hits mostly inhibitors | hit rate 5.9% among 310,000 | AID 504832, 2011 | P. falciparum luciferase growth in erythrocytes, 48 h; note: % is set by controls: 0 for no effect and ±100 for the full control effect
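In quantitative HTS format, infected erythrocytes bearing luciferase-reporter parasites were treated for a single generation at 37 C. Luminescence after adding detection reagent served as the growth measure.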
NS1 function inh = qHTS Assay for Inhibitors of Influenza NS1 Protein Function. Potency, µM (top dose mostly 46.1 µM), for inactives: top-dose activity, positive = more growth. hit rate 0.4% among 270,000; calls by dose curve; note: actives are rising curves; nearly all actives have a fitted effect of over 50% in size
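S. cerevisiae expressing influenza A NS1, grown in glucose, washed, then diluted 1:100 into pH 6.0 -URA galactose medium with 23 nl compound. Growth recovery read as OD600; NS1-free strain serves as control.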
Pf growth 96h = Primary qHTS for delayed death inhibitors of the malarial parasite plastid, 96 hour incubation; P. falciparum luciferase reporter growth, 96 h; Potency, µM (highest dose often 28.7 µM), for inactives: at the highest dose activity change, negative = inhibition, most hits filed as inhibitors; hit rate 6.9% among 320,000; note: % is set by controls: 0 for no effect and ±100 for the full control effect
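P. falciparum expressing integrated firefly luciferase grown in erythrocytes (2% hematocrit, 0.05% parasitemia final) with compounds for 96 hours at 37 C, 5% CO2. Growth inhibition read as loss of luminescence after adding luciferase detection reagent.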
RE007 growth inh = qHTS Assay for Inhibitors of the HIV-1 protein Vpr; S. pombe RE007 Vpr strain, BacTiter-Glo ATP luminescence, 24 h; Potency, µM (top dose mostly 92.2 µM), for the others: at the highest dose activity change, negative = less growth, actives largely listed as inhibitors; hit rate 0.21% among 360,000; active = well fitted falling curve with a large enough effect; inconclusive = small, poorly fitted or top-dose-only effect; inactive = no such curve, though single readings can be large or run the other way; note: % is set by controls: 0 for no effect and ±100 for the full control effect; nearly all actives have a fitted effect of over 50% in size
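Fission yeast RE007 carrying one integrated HIV-1 vpr copy, seeded at OD 0.01 in PMG+AL medium with 23 nL pinned compound. Grown 24 h at 30 degrees; viability read by BacTiter-Glo luminescence after 5 min.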
SARS PLpro yeast = qHTS of Yeast-based Assay for SARS-CoV PLP; S. cerevisiae expressing SARS-CoV PLpro, growth rescue; hit rate 0.19% among 330,000; Potency, µM (top dose mostly 32.9 µM), inactives show top-dose activity, positive = growth rescue, hits mostly activators; calls by dose curve; note: 0% is about no effect; nearly all actives have a fitted effect of over 55% in size
Starred values were filed as active, the others as inactive; ? = inconclusive; . = no result given; ! = not confirmed by another sample; [ ] = another dose, or the depositor's remark. Unless noted, calls come from the whole dose curve; as a rule, active = well fitted inhibition curve with a large enough effect; inconclusive = small, poorly fitted or top-dose-only effect, or another doubt; inactive = no such curve, though single readings can be large or run the other way. Potency is the fitted concentration of half-maximal effect.

SMILES	Pf growth 48h	NS1 function inh	Pf growth 96h	RE007 growth inh	SARS PLpro yeast
CC1Sc2ccc(S(=O)(=O)N3CCN(c4cccc(Cl)c4)CC3)cc2NC1=O (stereo not given)	0%	20%	12µM*	-3%	0%
O=C1NC(=O)C(Cc2c[nH]c3ccccc23)N1 (stereo not given)	43%	-1%	43%	1%	0%
COC(=O)c1ccccc1SC1CC(=O)N(c2ccccc2)C1=O (stereo not given)	-22%	-19%	12µM*	-8%	-14%
COc1cc(OC)cc(C(=O)N[C@H](C(=O)Nc2nc3ccc(S(C)(=O)=O)cc3s2)C(C)C)c1	4.7µM*	.	?	10%	0%
CC(=O)N1c2ccc(S(=O)(=O)NCC3CCC(C(=O)NC4CCCCC4)CC3)cc2CC1C (stereo not given)	-22%	-21%	?	2%	1%
COC(=O)c1ccc(Cn2cc(/C=C\[N+](=O)[O-])c3ccccc32)o1	4.7µM*	-38%	?	14%	-15%
[2H]c1c([2H])c([2H])c(-c2nc(N3CCCCCC3)sc2C(=O)c2ccccc2)c([2H])c1[2H]	?	-2%	4.1µM*	6%	-15%
COc1ccccc1Cc1c(-c2ccc(C#N)cc2)nc2ccc(C)cn12	.	.	.	-22%	.
Cc1ccc(Nc2nc(N)nc(CN3CCN(Cc4ccc5c(c4)OCO5)CC3)n2)cc1C	?	0%	22%	2%	0%
CC(C)Nc1nc(NC2CCCC2)nc(N2CCOCC2)n1	?	.	5.2µM*	1%	0%
N#C/C(=C\c1ccncc1)c1ccccn1	?	0%	10µM*	?	-3%
CCCCC(=O)N/N=C/c1ccc(Sc2cccc3cccnc23)o1	0%	-5%	4.1µM*	35%	3%
COc1ccc2c3c(ccc2c1)N[C@H](C(=O)O)CC3	.	-30%	.	.	.
Cc1cc(NC(=O)CSc2nc(-c3ccccc3)nc3c2c(=O)n(C)c(=O)n3C)no1	5%	2%	58%	8%	0%
COc1ccc(-c2cc(C(F)(F)F)n3nc(C(=O)NCc4ccco4)cc3n2)cc1	9.3µM*	-10%	?	-9%	5%
COCC(C)n1c(SCC(=O)N2CCc3ccccc3C2)nc2ccccc2c1=O (stereo not given)	?	-27%	7.4µM*	11%	-15%
O=C(Nc1ccc(N2CCOCC2)cc1)c1csc([C@H]2C[C@H](O)[C@@H](CO)O2)n1	.	.	.	13%	.
O=C(Nc1cc(C(F)(F)F)ccc1N1CCCC1)C1CCCO1 (stereo not given)	-9%	.	-20%	2%	0%
Cc1cccc(C(=O)C2CCN(S(=O)(=O)c3cccc(C(=O)O)c3)CC2)c1	-15%	4%	16%	-14%	9%
CCNC(=O)CC1C(=O)N(c2cccc(OC)c2)C(=O)N1CCOC (stereo not given)	2%	-10%	.	18%	8%
CCCC(C)c1nnc(NC(=O)c2cc(C(=O)OC)cc([N+](=O)[O-])c2)s1 (stereo not given)	42%	11%	81%	-3%	-9%
c1ccc(Cn2c(SCCN3CCOCC3)nnc2-c2cccnc2)cc1	.	-4%	10µM*	4%	-2%
COc1ccc(O)c(CN2CCCC(N3CCN(c4ccc(F)cc4)CC3)C2)c1 (stereo not given)	4.1µM*	26%	?	13%	-8%
CCOC(=O)C1CCCN(C(=O)c2ccc3c(c2)N(C)C(=O)/C(=C/c2ccccc2Cl)S3)C1 (stereo not given)	?	-4%	0.41µM*	6%	-6%
CCCCNC(=S)N(C)/N=C/c1sc(N2CCCCC2)nc1-c1cccs1	10µM*	6%	12µM*	.	-17%
SMILES	Pf growth 48h	NS1 function inh	Pf growth 96h	RE007 growth inh	SARS PLpro yeast
CC(C)(C)c1ccc(CCC2OCC(C[N+]3(C)CCOCC3)O2)cc1 (stereo not given)	?	0%	2.6µM*	2%	0%
CCC(/C=C1\Sc2ccc(OC)cc2N1CCO)=C\c1sc2ccc(OC)cc2[n+]1CCO	0.59µM*	-1%	7.4µM*	?	-57%
CCCc1nc2ccccc2n1CCOc1ccccc1	.	-64%	4.1µM*	-16%	-2%
O=[N+]([O-])c1cccc(-c2nc(-c3ccccc3)c(-c3cccs3)[nH]2)c1	?	13%	?	15%	-1%
CC(C)(C)c1ccc(OCC(=O)O)c(Cl)c1	.	6%	.	.	.
CC(=O)C1=C(C)Nc2ncnn2C1c1ccccc1OCc1ccccc1 (stereo not given)	8.3µM*	-5%	28%	9%	4%
Cc1ccc(S(=O)(=O)c2nnn3c2nc(NC2CCN(Cc4ccccc4)CC2)c2ccccc23)cc1C	2.9µM*	14%	?	6%	-3%
c1cc(-c2ccc3nncn3c2)ccc1CN1CCOCC1	.	.	.	-12%	.
COC(=O)c1ccc(Cl)c(NC(=O)NC23CC4CC(CC(C4)C2)C3)c1	.	6%	0.66µM*	-14%	15%
CC(C)Oc1ccc(N2CC(C(=O)Nc3ccc4c(c3)OCO4)CC2=O)cc1 (stereo not given)	.	0%	15µM*	-1%	1%
COC(=O)C(CO)NC(=O)C1CCCN1C(=O)CNC(=O)OCc1ccccc1 (stereo not given)	-9%	3%	0%	4%	3%
NC(=O)c1cc(NC(=O)CCNS(=O)(=O)c2cccc(C(F)(F)F)c2)cc(C(N)=O)c1	9%	9%	47%	-30%	5%
COc1cccc(/C=N/n2c(N)c(S(=O)(=O)c3cccs3)c3nc4ccccc4nc32)c1OC	?	-1%	?	-10%	3%
Cc1cc(NC(=O)c2cc3n(n2)C(C(F)(F)F)CC(c2ccco2)N3)n(-c2ccccc2)n1 (stereo not given)	9.3µM*	1%	?	-3%	1%
CNCCc1ccccc1	2%	8%	-26%	.	1%
COc1ccc(C(=O)CN2CCOCC2)cc1F	34%	-21%	0.66µM*	16%	-5%
CCCC(O)(c1ccc(CC)cc1)C(CN1CCOCC1)c1ccccc1 (stereo not given)	0.93µM*	-1%	0%	1%	-2%
CN(c1nccc(=O)[nH]1)C1CCN(c2nc3ccccc3n2Cc2ccc(F)cc2)CC1	?	.	-10%	.	.
Cc1cccc(C)c1-n1nnnc1C(c1ccnc2ccccc12)N1CCCN(C(=O)OC(C)(C)C)CC1 (stereo not given)	.	.	.	-9%	.
COC(=O)CCc1c(C)[nH]c(C(=O)OCc2ccccc2)c1C	32%	-13%	13%	-4%	-4%
COc1ccc(C2N(C(=O)c3ccccc3)CCN2C(=O)c2ccc(C)cc2)cc1 (stereo not given)	.	1%	?	1%	-5%
Cc1cc(SCC(=O)Nc2cccc(S(=O)(=O)NC3=NCCCCC3)c2)nc2ccccc12	?	24%	?	6%	-1%
